FLuc modulator – firefly luciferase modulation, counter-screen for miR-21 project. AID 588342. Potency, µM (doses to about 57.5 µM), without a hit: top-dose activity change, negative = inhibition, actives largely listed as inhibitors. P08659. 360,000 compounds, 6.9% hits. purified FLuc, Km substrates, luminescence inhibition;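 note: plate controls were vehicle for no effect and reference inhibitor for full effect; nearly all actives have a fitted effect of over 55% in size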
Target sequence (P08659 whole entry, looked up): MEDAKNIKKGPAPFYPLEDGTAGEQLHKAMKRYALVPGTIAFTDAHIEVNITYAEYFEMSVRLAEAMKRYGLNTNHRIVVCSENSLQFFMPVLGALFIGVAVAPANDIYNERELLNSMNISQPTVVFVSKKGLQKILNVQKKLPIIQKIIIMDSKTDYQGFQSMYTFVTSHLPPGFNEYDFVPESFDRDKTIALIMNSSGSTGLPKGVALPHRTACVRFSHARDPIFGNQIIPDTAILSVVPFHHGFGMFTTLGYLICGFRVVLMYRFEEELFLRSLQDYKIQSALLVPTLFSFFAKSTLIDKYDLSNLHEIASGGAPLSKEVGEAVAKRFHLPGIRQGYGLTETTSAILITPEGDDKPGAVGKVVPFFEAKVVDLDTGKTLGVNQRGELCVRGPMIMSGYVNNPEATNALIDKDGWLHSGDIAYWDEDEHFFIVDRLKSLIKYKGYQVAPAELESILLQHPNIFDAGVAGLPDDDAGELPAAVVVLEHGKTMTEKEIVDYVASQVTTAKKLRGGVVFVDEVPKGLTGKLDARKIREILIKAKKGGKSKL
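Biochemical qHTS of compounds, final roughly 60 µM downward over six points, against 10 nM purified firefly luciferase using Km concentrations of substrates (10 uM D-luciferin, 10 uM ATP) in Tris acetate pH 7.5 buffer; luminescence output.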
SMN2 splice enh – increases expression of the SMN2 splice variant | 210,000 compounds, 2.8% hits | Potency, µM (doses to about 46.1 µM), for the others: top-dose activity change, positive = activation, usual class: activators | HEK293 SMN2-luciferase splicing reporter, luminescence, 30-36 h; note: % of control where 0% means no effect; nearly all actives have a fitted effect of over 55% in size
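HEK293 cells carry an SMN2 […]–luciferase reporter in which exon 7 inclusion puts luciferase in frame. Cells were plated 10-12 h before compound addition, then incubated 30-36 h at 37C. ONE-Glo luminescence was read; sodium butyrate at 4.5 mM final served as control.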
NPC1 prom act – activators of NPC1 promoter. 320,000 compounds, 2.4% hits. Potency, µM (top dose mostly 9.22 µM), for the others: at the highest dose activation, hits mostly activators. Huh7 NPC1 promoter luciferase reporter, 24 h; note: % of control where 0% means no effect; nearly all actives have a fitted effect of over 60% in size
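Luciferase expression driven by the NPC1 promoter was measured in stably transfected Huh7 cells after a 24 h compound incubation, using a luciferase reagent and a luminescence read.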
KinaseGlo FLuc – blocks Kinase-Glo luciferase, a counter-screen artifact; Q27757; Kinase-Glo luciferase, ATP luminescence, 8 min; Potency, µM (highest dose often 38.3 µM), for inactives: at the top dose activity change, negative = inhibition, actives largely listed as inhibitors; 200,000 compounds, 0.28% hits; AID 1379; note: % is set by controls: 0 for no effect and ±100 for the full control effect; nearly all actives have a fitted effect of over 60% in size
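Compounds were added to a substrate mix at pH 7.2 (50 mM imidazole, 10 uM ATP, within the enzyme's linear range), followed by Kinase-Glo detection reagent; luminescence was measured after 8 minutes at ambient temperature.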
ELG1 genotox – genotoxicity induction in ELG1-luciferase HEK293T cells. HEK293T ELG1-luciferase reporter, luminescence, 16 h. Potency, µM (highest dose often 46 µM), for the others: at the top dose activity change, positive = activation, usual class: activators. 330,000 compounds, 1.3% hits; note: % of control where 0% means no effect; nearly all actives have a fitted effect of over 60% in size
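Luminescence read-out: rising ELG1-luciferase signal, reflecting elevated ELG1 protein under genetic stress, flags genotoxic compounds. Cells were treated for 16 hr at 37 °C before ONE-Glo detection.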
Rab9 promoter act – activates the Rab9 promoter; 320,000 compounds, 2.8% hits; Huh7 Rab9 promoter-luciferase reporter, luminescence, 24 h; AID 485297; Potency, µM (highest dose often 9.22 µM), without a hit: at the highest dose activation, negative = inhibition, hits mostly activators; note: % of control where 0% means no effect; nearly all actives have a fitted effect of over 60% in size
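Cell-based reporter: Huh7 stable for Rab9 promoter-driven luciferase, plated in reduced-serum medium with 10% FBS at 1500 cells/well, compound-treated 24 h at 37 °C, luminescence read after 10 min reagent.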
The depositor's hits bear a star; ? = inconclusive; . = not tested or not shown; [ ] = dose if it differs, or a comment. Hits are enriched below; roughly 7.4% of the tested compounds scored in any of these assays. Calls come from the whole dose curve; as a rule, active = well fitted curve in the direction sought with a large enough effect; inconclusive = small, poorly fitted or top-dose-only effect, or another doubt; inactive = no such curve, though single readings can be large; an effect the other way counts as inactive or inconclusive. Potency is the fitted concentration of half-maximal effect.

SMILES	FLuc modulator	SMN2 splice enh	NPC1 prom act	KinaseGlo FLuc	ELG1 genotox	Rab9 promoter act
CCS(=O)(=O)c1ccc(-c2csc(-c3ccccc3)n2)c(Cl)c1Cl	23.9µM*	-50.2%	8.2%	-1.7%	20.6µM*	-1.0%
COC(=O)Cc1c(C)c2cc3c(c(C)c2oc1=O)OCN(CCc1ccc(F)cc1)C3	0.2%	-18.3%	.	.	.	.
C=CCNC(=O)c1cc(-c2cccs2)on1	13.5µM*	.	.	.	.	.
CCCCN(C(=O)CSc1nnc(Nc2ccc(C)c(C)c2)s1)c1c(N)n(Cc2ccccc2)c(=O)[nH]c1=O	1.07µM*	22.4µM*	15.0%	-9.7%	5.5%	3.0%
COc1cccc(N=Nc2c(N)[nH]n3c(=O)cc(-c4ccccc4)nc23)c1	10.7µM*	-86.2%	-1.4%	4.0%	-7.7%	2.9%
CCOc1ccc(/C=C/c2nc(C#N)c(NCc3ccc(OC)cc3)o2)cc1	4.8%	2.1%	.	.	.	.
O=C(O)[C@@H]1C[C@H](C(=O)O)N1	.	1.5%	6.6%[46.1 µM]	-3.8%	.	0.7%[46.1 µM]
O=C(CCOc1ccccc1)Nc1ccccc1	?	-7.6%	19.5%	6.1%	10.3%	16.1%
Cc1ccc(Cn2c(CNC(=O)CCc3ccccc3)nc3cccnc32)cc1	6.9%	.	.	.	.	.
Cc1cccc(C(=O)Nc2nnc(-c3ccc(C(C)(C)C)cc3)s2)c1	10.7µM*	1.3%	16.0%	-5.0%	8.6%	10.3%
COc1ccc(Cn2c(C(=O)O)c(CNC3CCC(C)CC3)c3ccc(C)cc32)cc1 (stereo unspecified)	-5.6%	.	.	.	.	.
Cc1c(Cl)cccc1Nc1ccccc1C(=O)O	16.9µM*	-2.4%	-4.6%	1.3%	-2.2%	-1.5%
CC(C)N=C1NN=C(c2ccc(F)cc2)CS1	9.53µM*	14.1µM*	0.562µM*	10µM*	1.3%	0.501µM*
O=C(N/N=C/c1ccccn1)c1sc2ccccc2c1Cl	9.53µM*	.	-1.3%	.	?	-1.3%
COc1ccc(NC(=O)c2cc(-c3ccc(OC)c(OC)c3)on2)cc1OC	0.1%	3.3%	-0.9%	0.1%	1.8%	10.9%
O=C(O)c1ccc(N=c2oc3cc(O)ccc3cc2C(=O)NCc2ccccc2)cc1	?	-10.5%	-0.2%	1.9%	5.3%	-4.3%
CCn1c(SCC(=O)Nc2ccc3c(c2)OCCO3)nnc1-c1ccco1	15.1µM*	-8.3%	-1.2%	2.6%	-2.0%	2.9%
Cc1cc(Cl)ccc1NC(=O)c1cc2ccccn2n1	4.78µM*	.	.	.	.	.
COc1ccc(C(=O)O/N=C(/C)c2cccs2)cc1	0.0757µM*	-2.6%	-2.6%	12.6µM*	1.8%	-1.7%
O=C(Cc1ccccc1)O/N=C1\CCCc2ccccc21	15.1µM*	15.9%	-2.6%	-11.4%	1.8%	0.4%
COc1cccc(-c2nnc3sc(-c4cccs4)nn23)c1	?	?	3.16µM*	-2.5%	15.6%	2.82µM*
O=C(Nc1ccc(N2CCCCC2)c(Cl)c1)c1ccc2c(c1)OCCO2	5.36µM*	-61.0%	24.5%	-2.9%	?	28.2%
CCN(CC)c1ccc(NC(=O)Nc2cccc3ccccc23)cc1	2.13µM*	.	?	.	15.9%	18.2%
O=C(OCC(=O)N1CCCCCC1)c1ccc[nH]c1=O	.	.	.	.	0.2%	.
Cc1ccc(C2=Nc3cccnc3C(c3ccccc3)=NN2)cc1	10.7µM*	12.6µM*	3.55µM*	-15.6%	?	3.16µM*
CN1C(C(=O)c2ccccc2)=C(OC(=O)c2ccc(Br)cc2)c2ccccc2S1(=O)=O	7.0%	-30.4%	.	.	.	.
O=C(OCC(=O)N1CCCC1)c1cccc(Br)c1	-17.1%	.	17.0%	.	?	12.8%
COCC1C2CC[C@H]3C(OCc4ccc(OC)cc4)OC[C@]4(C)[C@H]3C2=C(CN4C(=O)OC(C)(C)C)[C@H](C)C1COC (stereo partly specified)	.	-35.4%	.	-5.5%	.	.
